Test results published in PubChem BioAssay (Tox21).
Inconclusive results are not listed. Calls of active or inactive are those of the source. Unless noted, the call rests on the fitted dose curve; in most records, active means well fitted curve in the direction sought with a large enough effect in the repeat runs; inconclusive means weak or mixed curves; inactive means no such curve, though single readings can be large; an effect the other way counts as inactive or inconclusive.

Legend:
[1] = qHTS assay to identify small molecule agonists of the androgen receptor (AR) signaling pathway in the presence of an antagonist - cell viability counter screen (AID 1259379);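 further: MDA-kb2 human breast cancer cells carrying an MMTV luciferase reporter; series mostly up to about 92 µM; nearly all actives have a fitted effect of over 25% in size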
How it was run: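 MDA-kb2 viability measured by CellTiter-Fluor fluorescence in the same wells as the luciferase signal; nilutamide 3.0uM final; 15-point compound titration; 16 hr at 37C.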

[2] = qHTS assay to identify small molecule agonists of the estrogen receptor beta (ER-beta) signaling pathway - cell viability counter screen (AID 1259380); further: nearly all actives have a fitted effect of over 30% in size
How it was run: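 Measured: luminescence from CellTiter-Glo after 30 min at room temperature, added to wells already read for the LiveBLAzer FRET reporter (2 hr substrate); ER-beta-UAS-bla HEK293T cells had 16 hr compound treatment at 37C, 5% CO2.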

[3] = qHTS assay to identify small molecule antagonists of the estrogen receptor beta (ER-beta) signaling pathway - cell viability counter screen (AID 1259382);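 further: HEK293T cells carrying ER-beta-UAS-bla reporter stimulated with estradiol; series mostly up to about 92 µM; nearly all actives have a fitted effect of over 55% in size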
How it was run: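 Readout: luminescence, CellTiter-Glo, same wells as bla assay. System: ER-beta-UAS-bla GripTite HEK293T, 2% charcoal-stripped FBS. Exposure: compounds plus 1nM 17-beta-estradiol, 16 hr, 37C.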

[4] = biological target: Estrogen receptor (Homo sapiens) (UniProt P03372); assay: qHTS assay to identify small molecule agonists of the estrogen receptor alpha (ER-alpha) signaling pathway in the presence of an antagonist (AID 1259383; calls by dose curve; further: top concentration of the series differs between compounds; nearly all actives have a fitted effect of over 15% in size)
How it was run: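 Quantitative HTS confirmation: compounds titrated at 15 concentrations onto estrogen-deprived VM7Luc4E2 cells carrying a four-ERE luciferase construct, with ICI-182,780 present at 10.0nM final. Signal is luminescence after 22hr exposure.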

[5] = qHTS assay to identify small molecule agonists of the estrogen receptor alpha (ER-alpha) signaling pathway in the presence of an antagonist - cell viability counter screen (AID 1259386);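 further: series mostly up to about 92 µM; cells exposed to compounds for 22 h at 37 °C before the viability read; nearly all actives have a fitted effect of over 30% in size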
How it was run: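 The test measures whether compounds kill ER-alpha reporter cells (VM7Luc4E2) under antagonist co-treatment (ICI-182,780, 10.0nM). Fluorescence from CellTiter-Fluor is read after a 22hr exposure.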

[6] = biological target: Progesterone receptor (Homo sapiens) (UniProt P06401); assay: qHTS assay to identify small molecule agonists of the progesterone receptor (PR) signaling pathway (AID 1346784; calls by dose curve; further: nearly all actives have a fitted effect of over 30% in size)
How it was run: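 Agonist mode, quantitative HTS format in a HEK 293T line expressing a UAS-controlled beta-lactamase reporter; 16 hr compound exposure at 37C in 2% charcoal-stripped FBS, then LiveBLAzer B/G FRET fluorescence.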

[7] = biological target: Progesterone receptor (Homo sapiens) (UniProt P06401); assay: qHTS assay to identify small molecule antagonists of the progesterone receptor (PR) signaling pathway (AID 1346795; active means well fitted inhibition curve with a large enough effect in the signal ratio in the repeat runs, not every such curve was filed as active; the % refers to the signal ratio)
How it was run: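 HEK293T PR-UAS-bla reporter cells in charcoal-stripped serum (2%) received compound after a 6 hr settling period, followed by R5020 agonist at 1 nM final; 16 hr incubation preceded the FRET substrate step and fluorescence measurement.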

[8] = qHTS assay to identify small molecule agonists of the progesterone receptor (PR) signaling pathway - cell viability counter screen (AID 1346799; calls by dose curve; further: nearly all actives have a fitted effect of over 45% in size)
How it was run: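 Counter screen for cytotoxicity: compound-treated PR-UAS-bla HEK293T cells (16 hr, 37C, 5% CO2) were assayed with CellTiter-Glo, luminescence measured after 30 min at room temperature.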

[9] = qHTS assay to identify small molecule agonists of the TGF-beta/Smad signaling pathway - cell viability counter screen (AID 1346829); further: top concentration of the series differs between compounds; nearly all actives have a fitted effect of over 45% in size
How it was run: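 Cytotoxicity counter screen: CellTiter-Glo luminescence (30 min, room temperature) measured in the SBE-bla HEK 293T reporter wells after 5 hr compound treatment at 37 C and the 2 hr substrate step.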

[10] = qHTS assay to identify small molecule agonists of the TGF-beta/Smad signaling pathway (AID 1346859; active means well fitted activation curve with a large enough effect in the signal ratio in the repeat runs, not every such curve was filed as active; the % refers to the signal ratio; further: series mostly up to about 77 µM)
How it was run: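 Smad-responsive beta-lactamase reporter cells (HEK 293T) received compounds from DMSO stocks after overnight attachment, were incubated 5 hr, then treated 2 hr with FRET substrate before dual-emission fluorescence measurement (405 nm excitation).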

[11] = biological target: Thyrotropin-releasing hormone receptor (Homo sapiens) (UniProt P34981); assay: qHTS assay to identify small molecule antagonists of the thyrotropin-releasing hormone receptor (TRHR) signaling pathway (AID 1346877; active means well fitted inhibition curve with a large enough effect in the repeat runs, not every such curve was filed as active; further: series mostly up to about 51 µM)
How it was run: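 Overnight-plated (18 h, 37 °C) HEK293 cells expressing TRHR were dye-loaded 2 h, treated with compound, then stimulated with TRH at 1 nM final. Fluorescence intensity was captured every second for 3 min.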

[12] = biological target: Thyrotropin-releasing hormone receptor (Homo sapiens) (UniProt P34981); assay: qHTS assay to identify small molecule agonists of the thyrotropin-releasing hormone receptor (TRHR) signaling pathway (AID 1346891; calls by dose curve;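 further: HEK293 cells expressing TRHR with calcium dye readout; series mostly up to about 58 µM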)
How it was run: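 Agonist-mode calcium mobilisation screen: TRHR-transfected HEK293 cells cultured overnight (18 h), dye-loaded for 2 h at 37 °C, exposed to compounds, and monitored by fluorescence for 3 min.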

[13] = biological target: Thyrotropin receptor (Homo sapiens) (UniProt P16473); assay: qHTS assay to identify small molecule antagonists of the thyroid stimulating hormone receptor (TSHR) signaling pathway (AID 1259385; calls by dose curve; further: nearly all actives have a fitted effect of over 20% in size)
How it was run: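 TSHR-HEK293 cells were plated and held 18 h at 37C/5% CO2, then given compound plus Ro20-1724 and stimulated with TSH at 1.5 ng/mL final. After 30 min at room temperature, cAMP was detected with cAMP-d2/anti-cAMP-cryptate (1 h) by fluorescence.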

[14] = qHTS assay to identify small molecule antagonists of the progesterone receptor (PR) signaling pathway - cell viability counter screen (AID 1346798); further: series mostly up to about 92 µM; nearly all actives have a fitted effect of over 50% in size
How it was run: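 Same-well multiplex: after 16 hr at 37C with compound and R5020 stimulation, HEK293T cells carrying a UAS-bla reporter received LiveBLAzer substrate (2 hr RT), then CellTiter-Glo (30 min RT) for luminescent viability.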

[15] = biological target: Androgen receptor (Homo sapiens) (UniProt P10275); assay: qHTS assay to identify small molecule agonists of the androgen receptor (AR) signaling pathway in the presence of an antagonist (AID 1259381; calls by dose curve; further: nearly all actives have a fitted effect of over 15% in size)
How it was run: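 Luminescent ONE-Glo read, 30min at room temperature, follows 16hr compound exposure (15 concentrations) of MDA-kb2 cells at 37C, 0% CO2, with nilutamide added at 3.0uM final.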

[16] = qHTS assay to identify small molecule agonists or antagonists of the thyroid stimulating hormone receptor (TSHR) signaling pathway - wild type cell line counter screen (AID 1259384; calls by dose curve)
How it was run: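 Wild-type HEK293 cells were plated 18 h at 37 C/5% CO2, pin-dosed with compound plus Ro20-1724 medium, held 30 min at room temperature, then given cAMP-d2 and anti-cAMP-cryptate; fluorescence was read after 1 h. Fifteen concentrations, triplicate.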

[17] = qHTS assay to identify small molecule antagonists of the TGF-beta/Smad signaling pathway - cell viability counter screen (AID 1346824); further: nearly all actives have a fitted effect of over 50% in size
How it was run: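 SBE-bla HEK 293T cells were plated overnight at 37 C, then given compounds in DMSO plus TGF-beta1 (added as 0.25 ng/mL solution) for 5 hr. After the bla read, CellTiter-Glo was added to the same wells and luminescence read after 30 min at room temperature.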

Measured: Potency

Thyrotropin receptor (Homo sapiens), sequence (P16473 whole entry, looked up): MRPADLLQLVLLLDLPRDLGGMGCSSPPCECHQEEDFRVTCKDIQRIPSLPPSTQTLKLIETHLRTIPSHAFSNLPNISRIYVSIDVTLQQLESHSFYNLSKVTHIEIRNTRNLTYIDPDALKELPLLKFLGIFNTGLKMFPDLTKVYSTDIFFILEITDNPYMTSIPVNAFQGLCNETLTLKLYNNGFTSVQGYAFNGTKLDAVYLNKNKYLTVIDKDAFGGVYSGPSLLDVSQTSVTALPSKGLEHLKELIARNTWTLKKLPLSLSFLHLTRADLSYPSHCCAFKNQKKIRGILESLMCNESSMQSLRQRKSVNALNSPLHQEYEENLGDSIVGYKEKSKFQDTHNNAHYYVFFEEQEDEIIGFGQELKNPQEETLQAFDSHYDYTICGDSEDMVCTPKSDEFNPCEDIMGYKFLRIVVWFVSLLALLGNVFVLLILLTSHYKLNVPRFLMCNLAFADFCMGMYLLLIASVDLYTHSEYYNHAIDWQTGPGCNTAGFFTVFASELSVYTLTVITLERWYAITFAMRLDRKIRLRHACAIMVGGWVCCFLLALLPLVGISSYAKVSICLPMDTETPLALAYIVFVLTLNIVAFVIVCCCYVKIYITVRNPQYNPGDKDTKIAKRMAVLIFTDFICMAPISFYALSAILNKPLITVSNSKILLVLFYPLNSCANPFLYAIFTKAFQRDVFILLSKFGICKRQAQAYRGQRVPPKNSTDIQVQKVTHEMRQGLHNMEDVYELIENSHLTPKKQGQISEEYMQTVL
Androgen receptor (Homo sapiens), sequence (P10275 whole entry, looked up): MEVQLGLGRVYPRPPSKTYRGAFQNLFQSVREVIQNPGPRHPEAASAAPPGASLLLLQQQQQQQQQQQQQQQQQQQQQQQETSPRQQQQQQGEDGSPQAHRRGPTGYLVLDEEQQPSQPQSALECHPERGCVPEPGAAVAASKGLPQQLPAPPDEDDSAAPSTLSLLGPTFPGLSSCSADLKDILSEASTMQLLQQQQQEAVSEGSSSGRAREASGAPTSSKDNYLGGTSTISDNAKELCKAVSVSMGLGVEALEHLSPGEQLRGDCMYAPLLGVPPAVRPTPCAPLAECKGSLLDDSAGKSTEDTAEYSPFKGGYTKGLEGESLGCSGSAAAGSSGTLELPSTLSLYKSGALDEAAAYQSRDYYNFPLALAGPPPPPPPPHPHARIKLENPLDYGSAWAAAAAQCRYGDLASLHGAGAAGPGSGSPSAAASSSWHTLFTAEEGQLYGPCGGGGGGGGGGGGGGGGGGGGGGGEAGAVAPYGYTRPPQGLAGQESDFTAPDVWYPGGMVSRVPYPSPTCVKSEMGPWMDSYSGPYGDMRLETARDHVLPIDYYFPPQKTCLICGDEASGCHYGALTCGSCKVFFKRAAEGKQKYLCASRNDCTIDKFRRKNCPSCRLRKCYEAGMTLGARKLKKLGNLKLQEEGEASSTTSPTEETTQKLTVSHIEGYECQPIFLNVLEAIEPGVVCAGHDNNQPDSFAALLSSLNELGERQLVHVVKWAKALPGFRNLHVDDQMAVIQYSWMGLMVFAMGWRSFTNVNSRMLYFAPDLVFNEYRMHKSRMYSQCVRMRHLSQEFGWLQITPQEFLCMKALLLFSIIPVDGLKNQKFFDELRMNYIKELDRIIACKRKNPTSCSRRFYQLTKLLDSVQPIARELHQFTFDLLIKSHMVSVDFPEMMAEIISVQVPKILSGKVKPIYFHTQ
Estrogen receptor (Homo sapiens), sequence (P03372 whole entry, looked up): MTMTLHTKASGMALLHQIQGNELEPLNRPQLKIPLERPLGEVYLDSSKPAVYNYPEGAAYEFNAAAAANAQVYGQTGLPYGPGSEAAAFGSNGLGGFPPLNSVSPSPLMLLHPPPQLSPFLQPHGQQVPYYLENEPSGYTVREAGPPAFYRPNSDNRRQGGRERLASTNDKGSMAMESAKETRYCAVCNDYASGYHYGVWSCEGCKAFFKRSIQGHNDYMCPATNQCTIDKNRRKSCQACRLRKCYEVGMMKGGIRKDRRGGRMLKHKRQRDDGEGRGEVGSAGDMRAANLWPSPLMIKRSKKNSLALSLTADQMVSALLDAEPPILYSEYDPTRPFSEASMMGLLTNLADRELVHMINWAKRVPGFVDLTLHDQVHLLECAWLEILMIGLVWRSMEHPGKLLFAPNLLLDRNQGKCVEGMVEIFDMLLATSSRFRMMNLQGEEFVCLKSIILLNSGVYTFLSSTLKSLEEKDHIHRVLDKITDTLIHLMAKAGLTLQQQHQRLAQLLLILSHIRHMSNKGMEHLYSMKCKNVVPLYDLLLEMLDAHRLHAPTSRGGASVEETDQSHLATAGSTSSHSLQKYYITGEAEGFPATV
Thyrotropin-releasing hormone receptor (Homo sapiens), sequence (P34981 whole entry, looked up): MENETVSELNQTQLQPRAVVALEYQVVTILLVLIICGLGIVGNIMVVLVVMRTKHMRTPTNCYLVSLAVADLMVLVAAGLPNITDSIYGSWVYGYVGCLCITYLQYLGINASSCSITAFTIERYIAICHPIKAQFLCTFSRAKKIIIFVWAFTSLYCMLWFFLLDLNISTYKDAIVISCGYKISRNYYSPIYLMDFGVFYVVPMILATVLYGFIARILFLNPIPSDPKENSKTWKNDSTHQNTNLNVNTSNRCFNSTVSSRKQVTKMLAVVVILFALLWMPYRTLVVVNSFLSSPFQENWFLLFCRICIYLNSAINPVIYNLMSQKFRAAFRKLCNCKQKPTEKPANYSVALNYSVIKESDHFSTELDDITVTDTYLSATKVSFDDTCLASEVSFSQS
Progesterone receptor (Homo sapiens), sequence (P06401 whole entry, looked up): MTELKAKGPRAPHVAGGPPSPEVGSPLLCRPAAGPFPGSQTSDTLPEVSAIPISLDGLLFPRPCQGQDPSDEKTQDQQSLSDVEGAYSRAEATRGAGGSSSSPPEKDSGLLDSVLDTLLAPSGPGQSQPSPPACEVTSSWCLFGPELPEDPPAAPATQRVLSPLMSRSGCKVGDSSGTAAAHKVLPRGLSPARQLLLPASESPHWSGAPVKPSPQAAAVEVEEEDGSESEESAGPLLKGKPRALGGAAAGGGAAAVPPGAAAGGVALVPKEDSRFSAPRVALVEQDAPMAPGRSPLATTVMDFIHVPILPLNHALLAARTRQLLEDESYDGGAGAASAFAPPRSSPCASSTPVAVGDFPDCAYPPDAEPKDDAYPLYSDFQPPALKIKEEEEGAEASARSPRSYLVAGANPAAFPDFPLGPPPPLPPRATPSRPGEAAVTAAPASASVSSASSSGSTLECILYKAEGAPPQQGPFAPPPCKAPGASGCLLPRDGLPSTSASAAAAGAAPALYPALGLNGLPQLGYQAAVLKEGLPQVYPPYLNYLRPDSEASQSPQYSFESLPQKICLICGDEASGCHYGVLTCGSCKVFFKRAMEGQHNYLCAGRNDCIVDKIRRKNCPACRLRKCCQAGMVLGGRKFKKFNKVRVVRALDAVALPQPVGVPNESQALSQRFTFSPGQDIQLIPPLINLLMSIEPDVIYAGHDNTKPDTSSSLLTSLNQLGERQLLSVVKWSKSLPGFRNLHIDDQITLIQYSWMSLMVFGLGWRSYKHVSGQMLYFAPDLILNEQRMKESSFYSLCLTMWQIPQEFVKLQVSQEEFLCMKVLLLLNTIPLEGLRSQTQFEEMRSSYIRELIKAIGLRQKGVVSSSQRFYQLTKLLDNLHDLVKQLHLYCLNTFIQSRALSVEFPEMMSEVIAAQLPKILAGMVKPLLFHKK

CCCCCCCCCCCl
not listed: [13] | [14] | [15] | [16] | [17]
inactive: all other assays above

CN(C)CCOC(c1ccc(Cl)cc1)c1ccccn1 (centres undefined)
not listed: [15] | [16] | [17]
inactive: all other assays above

Cc1ccc(N)cc1[N+](=O)[O-]
not listed: [4]
inactive: all other assays above

Cc1ccc(Nc2ccc(O)c3c2C(=O)c2ccccc2C3=O)cc1
not listed: [1] | [8] | [13] | [15] | [16]
inactive: all other assays above

CN(C)CCn1nnnc1SCC1=C(C(=O)O)N2C(=O)[C@@H](NC(=O)Cc3csc(N)n3)[C@H]2SC1
not listed: [4]
inactive: all other assays above

CC1(C)OC(=O)Nc2ccc(Br)cc21
not listed: [7]
inactive: all other assays above

O=[N+]([O-])c1ccc(CCO)cc1
not listed: [4] | [15] | [16]
inactive: all other assays above

NC(CS)C(=O)O (centres undefined)
not listed: [4] | [11] | [12] | [15]
inactive: all other assays above

NCCNC(=O)c1ccc(Cl)cn1
not listed: [15]
inactive: all other assays above
